PubChem BioAssay
Active and inactive are the calls of the source.

Assays:
[1] = optical density shifts of acrAB sulA E. coli – strain DRC41, OD650, 48 h, E. coli filamentation inducer project, primary screen (AID 1152); conditions: higher = more signal, called active from +8 up or from −8 down;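 further: E. coli MC1000 strain DRC41 lacking acrAB efflux pump and sulA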
[2] = probe aLefty1 binding on compound microarray – biochemical, small-molecule microarray, 635/667 nm fluorescence, primary screen (AID 1153); conditions: higher = more signal;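 further: score merges spot fluorescence with signal-to-noise ratio from the scanned slide images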
[3] = plasmodial surface anion channel blockers, osmotic lysis – cell-based, P. falciparum Indochina, OD700, 1 h, primary screen (AID 1154); conditions: P. falciparum Indochina infected RBC osmotic lysis, higher = more signal, called active from +8 up or from −8 down
[4] = plasmodial surface anion channel blockers, osmotic lysis – cell-based, P. falciparum Indochina, OD700, 2 h, primary screen (AID 1155);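 further: lysis reports solute entry through the parasite surface anion channel PSAC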; conditions: P. falciparum Indochina infected erythrocytes, higher = more signal, called active from +8 up or from −8 down
[5] = changes in parasitized red cell lysis, either direction – P. falciparum Indochina, OD700, 3 h, PSAC antagonist project, primary screen (AID 1156); conditions: P. falciparum-infected erythrocytes, osmotic lysis, higher = more signal, called active from +8 up or from −8 down
[6] = plasmodial surface anion channel blockers, osmotic lysis – cell-based, P. falciparum Indochina, OD700, 18 h, primary screen (AID 1157); conditions: P. falciparum Indochina infected erythrocytes, osmotic lysis OD700, 18 h; higher = more signal, called active from +8 up or from −8 down
[7] = S6 kinase pathway phospho-S6 level changes – cell-based, A549, cytoblot, luminescence, serum-stimulated, primary screen (AID 1158); conditions: 5 h, higher = more signal;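 further: serum-stimulated A549 lung adenocarcinoma cells; signal is phosphorylated S6 detected by cytoblot immunostaining with HRP secondary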
[8] = target: NADPH oxidase 2 (Homo sapiens) (UniProt P04839); assay: compounds shifting NOX2 Amplex Red fluorescence – cell-based, HEK293-NOX2, PMA-stimulated, NOX inhibitor project, primary screen (AID 1159); conditions: 45 min, higher = more signal, called active from +8 up or from −8 down; further: test concentration not given here
[9] = target: NADPH oxidase 4 (Homo sapiens) (UniProt Q9NPH5); assay: compounds shifting NOX4 Amplex Red fluorescence – cell-based, HEK293-NOX4, tetracycline-induced, NOX inhibitor project, primary screen (AID 1160); conditions: HEK293-NOX4, Amplex Red H2O2 fluorescence, 45 min; higher = more signal, called active from +8 up or from −8 down
[10] = target: NADPH oxidase 5 (Homo sapiens) (UniProt Q96PH1); assay: compounds shifting NOX5 Amplex Red fluorescence – cell-based, HEK293-NOX5, NOX inhibitor project, primary screen (AID 1161); conditions: HEK293-NOX5, ionomycin, 45 min, higher = more signal
[11] = compound effects on lung adenocarcinoma cell viability – A549, calcein-AM fluorescence, 48 h, basal, profiling panel (AID 1162); conditions: higher = more signal; further: test concentration not given here
[12] = compound effects on differentiated 3T3-L1 adipocyte viability – cell-based, 3T3-L1 adipocytes, calcein-AM fluorescence, 48 h, basal, profiling panel (AID 1163); conditions: 3T3-L1 adipocytes viability, higher = more signal; further: test concentration not given here
[13] = compound effects on hepatocellular carcinoma cell viability – HepG2, calcein-AM fluorescence, 48 h, basal, profiling panel (AID 1164); conditions: higher = more signal; further: test concentration not given here
[14] = compound effects on multiple myeloma cell viability – MM1S, calcein-AM fluorescence, 48 h, basal, profiling panel (AID 1165); conditions: higher = more signal; further: test concentration not given here
[15] = calcein-AM signal in unstimulated myeloma cells – cell-based, calcein-AM fluorescence, 48 h, PK04 Diversity Set, profiling panel (AID 1166); conditions: RPMI8226 myeloma viability, higher = more signal;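 further: cells grown under basal conditions without added stimulus; test concentration not given here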
[16] = JC-1 mitochondrial signal, unstimulated HepG2 cells – cell-based, JC-1 fluorescence, 24 h, 100 nL compound, profiling panel (AID 1167); conditions: HepG2 mitochondrial potential, higher = more signal; further: test concentration not given here
[17] = JC-1 mitochondrial signal, unstimulated adipocytes – cell-based, JC-1 fluorescence, 3T3-L1 adipocytes, 24 h, 100 nL compound, profiling panel (AID 1168); conditions: JC-1 mitochondrial fluorescence, higher = more signal, called active from +8 up or from −8 down; further: test concentration not given here
[18] = JC-1 mitochondrial signal, unstimulated myeloma cells – cell-based, JC-1 fluorescence, RPMI8226, 24 h, 100 nL compound, profiling panel (AID 1169); conditions: JC-1 mitochondrial potential fluorescence, higher = more signal; further: test concentration not given here
[19] = JC-1 mitochondrial signal, unstimulated MM1S myeloma – cell-based, JC-1 fluorescence, 24 h, 100 nL compound, profiling panel (AID 1170); conditions: MM1S mitochondrial potential, higher = more signal; further: test concentration not given here
[20] = resazurin metabolic signal in A549 cells – cell-based, resazurin fluorescence, 24 h, PK04 Diversity Set, profiling panel (AID 1171); conditions: A549 viability, higher = more signal, called active from +8 up or from −8 down; further: test concentration not given here

Sequence of NADPH oxidase 2 (Homo sapiens) (P04839 whole entry, looked up): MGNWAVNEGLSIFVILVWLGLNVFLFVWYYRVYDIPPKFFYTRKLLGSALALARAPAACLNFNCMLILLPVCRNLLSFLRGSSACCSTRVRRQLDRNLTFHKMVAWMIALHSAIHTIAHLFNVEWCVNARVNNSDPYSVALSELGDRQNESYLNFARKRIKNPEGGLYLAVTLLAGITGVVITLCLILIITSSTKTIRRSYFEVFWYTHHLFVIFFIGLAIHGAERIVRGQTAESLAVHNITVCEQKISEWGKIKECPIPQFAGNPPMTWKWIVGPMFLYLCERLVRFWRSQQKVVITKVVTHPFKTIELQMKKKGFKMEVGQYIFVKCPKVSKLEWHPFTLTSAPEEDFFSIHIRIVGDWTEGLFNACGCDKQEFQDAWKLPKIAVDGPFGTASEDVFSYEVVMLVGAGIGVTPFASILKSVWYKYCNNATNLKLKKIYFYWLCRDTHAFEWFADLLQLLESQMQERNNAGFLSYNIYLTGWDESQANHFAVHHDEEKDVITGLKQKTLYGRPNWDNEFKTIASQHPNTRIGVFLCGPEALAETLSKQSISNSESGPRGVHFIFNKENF
Sequence of NADPH oxidase 4 (Homo sapiens) (Q9NPH5 whole entry, looked up): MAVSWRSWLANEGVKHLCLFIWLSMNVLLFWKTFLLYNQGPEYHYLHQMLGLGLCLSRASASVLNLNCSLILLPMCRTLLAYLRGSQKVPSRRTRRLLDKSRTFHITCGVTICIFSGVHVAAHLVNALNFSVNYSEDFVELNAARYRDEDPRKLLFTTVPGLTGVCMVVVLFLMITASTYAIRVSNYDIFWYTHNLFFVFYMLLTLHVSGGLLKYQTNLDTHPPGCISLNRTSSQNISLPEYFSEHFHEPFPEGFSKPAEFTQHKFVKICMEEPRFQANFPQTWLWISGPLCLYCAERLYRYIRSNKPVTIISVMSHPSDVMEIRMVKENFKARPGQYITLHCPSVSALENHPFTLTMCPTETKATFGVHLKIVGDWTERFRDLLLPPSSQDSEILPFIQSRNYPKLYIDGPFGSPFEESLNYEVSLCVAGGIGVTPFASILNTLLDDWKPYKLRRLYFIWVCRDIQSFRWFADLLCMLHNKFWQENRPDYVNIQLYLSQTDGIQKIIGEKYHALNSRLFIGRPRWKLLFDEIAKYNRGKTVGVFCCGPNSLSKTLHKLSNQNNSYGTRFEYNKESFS
Sequence of NADPH oxidase 5 (Homo sapiens) (Q96PH1 whole entry, looked up): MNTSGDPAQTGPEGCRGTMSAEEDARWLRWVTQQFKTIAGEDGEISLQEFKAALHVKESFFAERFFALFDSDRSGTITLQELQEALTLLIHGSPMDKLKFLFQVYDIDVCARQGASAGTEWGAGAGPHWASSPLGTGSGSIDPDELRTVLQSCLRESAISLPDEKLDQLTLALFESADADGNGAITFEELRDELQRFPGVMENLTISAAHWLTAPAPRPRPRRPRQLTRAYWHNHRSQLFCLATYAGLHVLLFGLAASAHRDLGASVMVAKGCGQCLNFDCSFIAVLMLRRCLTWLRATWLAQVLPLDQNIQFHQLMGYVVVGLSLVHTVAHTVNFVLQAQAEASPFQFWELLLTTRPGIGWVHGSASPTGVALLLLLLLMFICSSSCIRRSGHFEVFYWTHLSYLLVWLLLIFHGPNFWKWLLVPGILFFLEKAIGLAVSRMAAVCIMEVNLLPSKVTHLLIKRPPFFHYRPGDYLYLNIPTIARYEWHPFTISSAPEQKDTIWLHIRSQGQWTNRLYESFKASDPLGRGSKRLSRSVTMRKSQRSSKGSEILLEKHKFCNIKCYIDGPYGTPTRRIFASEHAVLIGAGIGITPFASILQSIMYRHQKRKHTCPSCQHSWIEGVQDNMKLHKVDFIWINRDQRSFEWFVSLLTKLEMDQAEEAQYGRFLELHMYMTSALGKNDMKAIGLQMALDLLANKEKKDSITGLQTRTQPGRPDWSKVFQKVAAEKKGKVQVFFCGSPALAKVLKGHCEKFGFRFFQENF

Row | SMILES | z-score [1] | composite z-score [2] | z-score [3] | z-score [4] | z-score [5] | z-score [6] | z-score [7] | z-score [8] | z-score [9] | z-score [10] | z-score [11] | z-score [12] | z-score [13] | z-score [14] | z-score [15] | z-score [16] | z-score [17] | z-score [18] | z-score [19] | z-score [20]
1 | O=c1cccc(-c2ccco2)o1 | -1.13 (inactive) | -0.103 | 0.128 (inactive) | 0.0564 (inactive) | -0.394 (inactive) | 0.143 (inactive) | -0.397 | 0.523 (inactive) | -0.772 (inactive) | -0.722 | -0.69 | 0.474 | 0.219 | 0.0393 | -0.159 | -0.79 | 1.1 (inactive) | 0.773 | -0.605 | -0.214 (inactive)
2 | CC(C)[C@H]1NC(=O)[C@@]23C(=O)N[C@@H](Cc4ccccc4)C2[C@H](C)[C@@]2(C)O[C@H]2C3/C=C/CCC/C=C/CNC(=O)[C@H](Cc2ccccc2)NC1=O (stereo not given in full) | -0.246 (inactive) | 0.0582 | 1.18 (inactive) | 0.581 (inactive) | 0.81 (inactive) | 0.182 (inactive) | 0.352 | 1.46 (inactive) | 0.525 (inactive) | 0.896 | -0.315 | 0.532 | 0.304 | -0.837 | -1.6 | 1.18 | -0.499 (inactive) | -0.157 | 1.84 | -1.25 (inactive)
3 | CC(=O)NCCCC[C@@H]1NC(=O)[C@@H]2C[C@H](C(=O)NCCCCCCN)[C@H](c3cccc(OCCO)c3)N2C1=O | -0.813 (inactive) | 0.0455 | 9.65 (active) | 0.503 (inactive) | 0.819 (inactive) | 0.351 (inactive) | -0.42 | 0.892 (inactive) | 0.353 (inactive) | -0.568 | -0.182 | 0.691 | 0.268 | 0.213 | -0.413 | -1.26 | -0.0165 (inactive) | 0.648 | 0.0193 | -0.358 (inactive)
4 | Cc1ccc(C(C)CC(O)C2C=CC3C(=O)N(c4ccccc4)C(=O)C3N2Nc2ccc(C#N)cc2)o1 (stereo not given) | 0.249 (inactive) | 0.198 | 7.4 (inactive) | 0.478 (inactive) | 0.45 (inactive) | -0.397 (inactive) | 0.729 | -2.43 (inactive) | -3.34 (inactive) | -2.6 | 0.491 | -0.0968 | 0.459 | -3.7 | -0.355 | 0.175 | -0.155 (inactive) | -1.05 | -1.2 | -1.17 (inactive)
5 | CC(=O)n1cc(C(O)C2C=CC3C(=O)N(c4ccccc4)C(=O)C3N2Nc2ccc(C(C)C)cc2)c2ccccc21 (stereo not given) | -1.44 (inactive) | 0.698 | 2.38 (inactive) | 0.959 (inactive) | -0.43 (inactive) | 1.46 (inactive) | -1.04 | -1.19 (inactive) | -2.92 (inactive) | -3.44 | -0.545 | -0.745 | -1.08 | -0.829 | -1.33 | -0.975 | -1.16 (inactive) | -0.886 | 0.299 | 0.169 (inactive)
6 | COC(=O)[C@@]1(Cc2ccc(F)cc2)[C@H]2c3cc(C(=O)N(C)C)n(Cc4c(CO)[nH]cc(C)c4=O)c3C[C@H]2CN1C(=O)c1ccccc1 | -1.35 (inactive) | 0.0752 | 0.756 (inactive) | 0.19 (inactive) | 0.865 (inactive) | 0.816 (inactive) | -0.122 | 0.31 (inactive) | -0.0408 (inactive) | -3.5 | -0.108 | 0.837 | -0.554 | -1.33 | -0.372 | -0.3 | -0.91 (inactive) | -0.00352 | -0.895 | -1.42 (inactive)
7 | COc1ccc(C(O)C2C=CC3C(=O)N(c4ccccc4)C(=O)C3N2Nc2ccc(C(C)C)cc2)c2ccccc12 (stereo not given) | -0.534 (inactive) | 0.4 | 1.68 (inactive) | 1.35 (inactive) | 0.155 (inactive) | 1.27 (inactive) | -1.09 | 0.373 (inactive) | -2.59 (inactive) | -3.17 | 0.181 | -0.946 | 0.301 | -0.419 | 0.129 | -0.783 | 0.0228 (inactive) | -0.293 | -0.154 | -0.64 (inactive)
8 | CC(C)(C)OC(=O)CC[C@]1(C(=O)N2CCCCC2)COC(c2ccc(OCCCO)cc2)=N1 | 1.12 (inactive) | -0.403 | 22.2 (active) | 5.22 (inactive) | 1.11 (inactive) | 0.663 (inactive) | -0.515 | -2.59 (inactive) | 0.0723 (inactive) | -2.08 | -0.34 | 0.162 | -0.614 | -0.0601 | -0.225 | -0.696 | -0.378 (inactive) | -0.492 | -0.978 | 2.58 (inactive)
9 | Cc1c(NC(=O)/C(C#N)=C/c2ccccc2Cl)c(=O)n(-c2ccccc2)n1C | 1.32 (inactive) | -0.296 | 0.471 (inactive) | -1.52 (inactive) | -0.945 (inactive) | -1.34 (inactive) | 1.22 | -3.65 (inactive) | -0.56 (inactive) | 0.29 | 1.62 | 0.228 | 1.02 | 0.867 | 1.52 | 0.771 | 1.14 (inactive) | -0.0416 | -1.04 | -0.357 (inactive)
